SMN2 splice enh: SMN2 splice variant enhancement; Potency, µM (doses to about 46.1 µM), inactives show at the top dose activity change, positive = activation, most hits filed as activators; HEK293 SMN2-luciferase splicing reporter, luminescence, 30-36 h; actives 2.8% (n = 210,000); AID 1458; further: % of control where 0% means no effect; nearly all actives have a fitted effect of over 55% in size
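HEK293 cells carry an SMN2 minigene-luciferase reporter in which exon 7 inclusion puts luciferase in frame. Cells were seeded at 2000 cells/well, attached for 10-12 hours, then exposed to compounds for 30-36 hours at 37C before ONE-Glo luminescence.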
Rab9 prom act: Rab9 promoter activation; AID 485297; actives 2.8% (n = 320,000); Huh7 Rab9 promoter-luciferase reporter, luminescence, 24 h; Potency, µM (series often up to 9.22 µM), for inactives: at the highest dose activation, negative = inhibition, actives largely listed as activators; further: % of control where 0% means no effect; nearly all actives have a fitted effect of over 60% in size
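Stable Rab9-luc Huh7, 1500 cells/well, 2 h settle; cmpd in DMSO, 24 h, 37 °C/5% CO2; luciferase reagent 10 min RT; luminescence.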
FLuc modulator: inhibits or activates purified firefly luciferase, miR-21 counter-screen | actives 6.9% (n = 360,000) | Potency, µM (highest dose often 57.5 µM), for the others: top-dose activity change, negative = inhibition, most hits filed as inhibitors | P08659 | purified FLuc, Km substrates, luminescence inhibition | AID 588342;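 further: plate controls were vehicle for no effect and reference inhibitor for full effect; nearly all actives have a fitted effect of over 55% in size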
Target sequence (P08659 whole entry, looked up): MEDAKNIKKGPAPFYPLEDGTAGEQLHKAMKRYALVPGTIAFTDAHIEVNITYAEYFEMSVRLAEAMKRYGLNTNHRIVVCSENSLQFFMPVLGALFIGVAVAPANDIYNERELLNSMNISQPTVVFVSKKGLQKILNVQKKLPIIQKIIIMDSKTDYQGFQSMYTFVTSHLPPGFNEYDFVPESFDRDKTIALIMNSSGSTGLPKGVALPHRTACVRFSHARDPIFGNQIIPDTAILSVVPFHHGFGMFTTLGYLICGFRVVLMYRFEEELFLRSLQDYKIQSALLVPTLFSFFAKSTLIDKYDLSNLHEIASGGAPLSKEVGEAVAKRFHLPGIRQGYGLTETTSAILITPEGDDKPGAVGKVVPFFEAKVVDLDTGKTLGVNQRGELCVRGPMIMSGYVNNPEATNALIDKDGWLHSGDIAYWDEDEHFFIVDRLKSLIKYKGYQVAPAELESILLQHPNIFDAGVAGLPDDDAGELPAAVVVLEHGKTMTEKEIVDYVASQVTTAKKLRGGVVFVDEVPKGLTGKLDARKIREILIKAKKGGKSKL
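Purified P. pyralis luciferase, 10 nM final, with Km-level 10 uM D-luciferin and 10 uM ATP in 50 mM Tris acetate pH 7.5, 10 mM Mg acetate, 0.01% Tween-20, 0.05% BSA; 6-point qHTS titration about 60 µM downward; luminescence read.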
p53 reactivation: restores transcriptional activity of mutant p53. actives 0.063% (n = 320,000). Potency, µM (highest dose often 92.2 µM), inactives show top-dose activity change, positive = activation, actives largely listed as activators. H1299 p53-A138V BP100-luciferase reporter, luminescence, 24 h; further: % of control where 0% means no effect; nearly all actives have a fitted effect of over 45% in size
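p53-null H1299 cells stably carrying temperature-sensitive p53-A138V and a BP100-luciferase reporter were pinned with compounds (4-point, 1:5 series) and held 24 hrs at 37 deg C. Luminescence was read 10 min after detection reagent.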
NPC1 promoter act: activates the NPC1 promoter | Huh7 NPC1 promoter luciferase reporter, 24 h | Potency, µM (series often up to 9.22 µM), inactives show at the top dose activation, hits mostly activators | actives 2.4% (n = 320,000); further: % of control where 0% means no effect; nearly all actives have a fitted effect of over 60% in size
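Stably transfected Huh7 (NPC1 promoter→luciferase), 1500 cells/well in Opti-MEM + 10% FBS, 2 h settle, then compound 24 h at 37 °C. Luminescence after 10 min with Amplite reagent.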
ELG1 genotoxic: inducers of genotoxicity in HEK293T ELG1-luciferase cells | HEK293T ELG1-luciferase reporter, luminescence, 16 h | Potency, µM (titrated, usually from 46 µM), for the others: at the highest dose activity change, positive = activation, actives largely listed as activators | actives 1.3% (n = 330,000) | AID 504466; further: % of control where 0% means no effect; nearly all actives have a fitted effect of over 60% in size
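DMSO vehicle served as control against compound-treated ELG1-luciferase HEK293T cells; exposure lasted 16 hr at 37 °C and 5% CO2, followed by ONE-Glo luminescence detection after 30 min.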
* marks the source's active call; other numbers are inactive results; u = inconclusive; x = no result shown; [ ] = remark or other dose. The list is not random: actives were taken first. Their share in the collection is about 7.4%. The call rests on the fitted dose curve; in most records, active means well fitted curve in the direction sought with a large enough effect; inconclusive means small, poorly fitted or top-dose-only effect, or another doubt; inactive means no such curve, though single readings can be large; an effect the other way counts as inactive or inconclusive. Potency means the concentration at half of the fitted maximal effect.

SMILES	SMN2 splice enh	Rab9 prom act	FLuc modulator	p53 reactivation	NPC1 promoter act	ELG1 genotoxic
CCc1ccc(NC(=O)c2ccc3nc(N)sc3c2)cc1	u	u	12µM*	16%	u	u
COc1ccc2cc(-c3ccccc3)ncc2c1	x	0.45µM*	0.54µM*	u	0.56µM*	2.9µM*
c1ccc2c(-c3cn4ccccc4n3)c[nH]c2c1	14µM*	3.5µM*	12µM*	u	u	14%
COc1ccccc1Nc1nc(N)nc(CN2CCCCC2)n1	-18%	-8%	-3%	2%	-3%	-16%
CCNC(=O)c1ccccc1-c1nc(-c2ccccc2OC)no1	x	1%	u	-3%	2%	-10%
Cc1cc(N/N=C/c2ccc(F)cc2)nc(NCc2ccccc2)n1	x	1%	11µM*	18%	15%	1%
CCSc1nn2c(=O)c3ccccc3nc2s1	14µM*	2.5µM*	19µM*	u	3.5µM*	5µM*
O=c1c2ccccc2oc2nc(-c3ccco3)n(CCc3ccccc3)c(=O)c12	-9%	13%	5%	3%	7%	1%
O=S(=O)(Nc1nc2ccccc2nc1NCC1CCCO1)c1ccccc1 (stereo not given)	x	-4%	0%	1%	-2%	1%
Cc1ccc(C(=O)O)cc1NC(=S)NC(=O)c1ccc(COc2ccccc2)cc1	x	7%	12µM*	12%	2%	1%
CCn1c(CNC(=O)COc2ccc(C(C)C)cc2)nnc1SCC(=O)Nc1cc(F)ccc1C	-25%	0%	-17%	-4%	-2%	-8%
O=C(NCc1cc([N+](=O)[O-])ccc1O)c1cccnc1Sc1ccccc1	x	-3%	17µM*	6%	2%	-1%
Cc1cc(=O)n2[nH]c(SCc3ccccc3Cl)nc2n1	x	-1%	u	13%	-2%	3%
CCC(=O)c1ccc2ncccc2c1	24%	2%	u	8%	-3%	7%
Clc1ccccc1CN1CCN(/N=C/C=C/c2ccco2)CC1	x	u	24µM*	12%	27%	7%
O=C(COC(=O)c1cccnc1SCC(=O)NCc1ccccc1)NCc1ccccc1	25%	11%	2.7µM*	-3%	1%	4%
CCN(C(=O)COC(=O)c1cc([N+](=O)[O-])ccc1N1CCOCC1)C1CCCCC1	x	-2%	2%	-6%	-1%	4%
CCOC(=O)c1sc(N2C(=O)c3oc4ccc(F)cc4c(=O)c3C2c2cccc(OC)c2)nc1C (stereo not given)	8%	x	-11%	x	x	x
Cc1ccc(C#N)c(SCC(=O)Nc2nccs2)n1	1.8µM*	0.45µM*	-11%	3%	0.79µM*	1.8µM*
Cc1cc(C(=O)Nc2ccc(N3CCOCC3)c(Cl)c2)c(C)o1	x	2.8µM*	6.7µM*	4%	u	u
COc1ccc(C2c3[nH]c4ccccc4c3CCN2Cc2cccn2-c2ncccn2)cc1C (stereo not given)	x	-9%	-19%	8%	8%	-5%
O=C(CNC(=O)c1ccccc1F)N/N=C/c1cccnc1	x	24%	-14%	20%	10%	8%
O=C(Nc1nc(-c2ccccc2)ns1)c1ccc(Cl)cc1	x	x	-6%	x	x	x
COc1cccc(/C=N/Nc2ccnc(=O)[nH]2)c1O	x	-20%	17µM*	u	-22%	11%
c1ccc(Nc2nnc(-c3cccnc3)s2)cc1	x	0.4µM*	1.7µM*	u	1µM*	u
SMILES	SMN2 splice enh	Rab9 prom act	FLuc modulator	p53 reactivation	NPC1 promoter act	ELG1 genotoxic
COc1ccc(-c2nnc(-c3ccc(F)cc3)o2)cc1	x	1µM*	2.1µM*	u	1.3µM*	3.7µM*
Cc1oc(-c2cccc(Br)c2)nc1CSc1nc2ncccc2[nH]1	x	x	-10%	x	x	x
O=C(NCCN1CCOCC1)c1cc(-c2cccc(Cl)c2)on1	x	18%	-7%	13%	4%	-20%
O=C(Nc1nccs1)c1ccccn1	u	3.2µM*	u	-2%	u	u
COC(=O)c1cc2c(s1)-c1ccc(OC)cc1CC2	x	u	9.5µM*	16%	15%	u
CCCCNC(=O)C1CCN(Cc2ccc(OCc3ccccc3)cc2)CC1	u	u	19µM*	u	u	u
Fc1ccc(OCc2nnc(-c3ccccc3Br)o2)c(Cl)c1	x	2.5µM*	9.5µM*	u	u	2.3µM*
Cc1c(C(=O)Nc2ccc(Cl)cn2)oc2ccccc12	u	21%	-6%	u	28%	u
O=[N+]([O-])c1ccc2c(c1)Cc1cc(N=Cc3ccc4c(c3)OCO4)ccc1-2	-5%[9.22 µM]	x	x	x	x	x
O=C(c1ccco1)N1CCN(c2ncnc3c2oc2ccccc23)CC1	4%	2%	24µM*	6%	-2%	u
O=C(NCCc1ccccc1)c1ccc(CSc2nc3ccncc3n2Cc2ccccc2F)cc1	u	x	-18%	x	x	x
CCN(CC)S(=O)(=O)c1cc(NC(=O)CSc2nnc(-c3cccs3)o2)ccc1C	29%	-7%	-18%	4%	0%	6%
O=S(=O)(Nc1cccc(-c2ccc(N3CCCCCC3)nn2)c1)c1ccccc1	x	x	7.6µM*	x	x	x
COc1ccc(OCc2cc(C(=O)N(C)CC3CCCCO3)no2)c(Cl)c1 (stereo not given)	x	u	u	15%	u	u
CNC(=S)NNC(=O)c1sc(-c2cc(C)on2)nc1C	x	-1%	17µM*	-7%	-4%	1%
O=C(Nc1ccc(N2CCOCC2)c(Cl)c1)c1ncn[nH]1	17%	9%	21µM*	8%	23%	2%
O=c1c2ccccc2oc2cc(NCCCN3CCOCC3)ccc12	x	3.5µM*	11µM*	x	4µM*	u
Brc1ccc(C2=Nc3cccc4cccc(c34)N2)o1	1%	21%	12µM*	2%	20%	3%
NC(=O)c1cc([N+](=O)[O-])ccc1NCc1cccc2ccccc12	x	-3%	-12%	-7%	-3%	4%
Cc1sc2ncnc(N/N=C/c3cccc(O)c3)c2c1C	u	-4%	11µM*	u	2%	u
COc1ccccc1-c1cc(C(=O)NCCc2ccccc2)no1	25µM*	3.5µM*	9.5µM*	u	u	13µM*
COc1ccccc1OCc1nnc(SCC(=O)Nc2ccc(N3CCOCC3)cc2)n1C	x	16%	12µM*	6%	4%	1%
O=C(Nc1nc(-c2ccccn2)cs1)c1ccc(Br)s1	-96%	-3%	19µM*	12%	-3%	u
O=C1/C(=C/c2ccccc2)CCC1C1CCCC1 (stereo not given)	3%	25%	1.2µM*	u	20%	u
O=c1nc2sc3ccccc3n2c(=O)n1-c1cccc(Cl)c1	x	u	-4%	u	13%	4.6µM*

Screening results from PubChem BioAssay.
